Inhibition data for 40 compounds are collected here from PubChem BioAssay.

As a reminder, the inhibition is the share of the control response that was lost under treatment.

Structures are written as SMILES. Calls of active or inactive are those of the source. The rule behind the calls is not given here.

The target in this experiment is Pantothenate synthetase (Mycobacterium tuberculosis (strain ATCC 25618 / H37Rv)) (UniProt P9WIL5). Briefly: Coupled enzyme confirmation of inhibitors against recombinant Mtb PanC (AID 375).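 Note: 0% = full reaction with vehicle and 100% = no enzyme background.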 Particulars: coupled enzyme assay; at 10 µM, active compounds read high.
Pantothenate synthetase (Mycobacterium tuberculosis (strain ATCC 25618 / H37Rv)), sequence (P9WIL5 whole entry, looked up): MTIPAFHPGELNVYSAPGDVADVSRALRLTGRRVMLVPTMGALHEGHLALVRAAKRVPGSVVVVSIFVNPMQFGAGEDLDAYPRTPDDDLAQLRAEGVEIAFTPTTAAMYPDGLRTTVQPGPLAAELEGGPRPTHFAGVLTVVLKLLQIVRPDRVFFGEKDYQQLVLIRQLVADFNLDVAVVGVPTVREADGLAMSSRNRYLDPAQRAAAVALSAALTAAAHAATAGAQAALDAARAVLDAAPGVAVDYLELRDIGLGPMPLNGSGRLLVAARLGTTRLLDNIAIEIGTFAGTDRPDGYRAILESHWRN
Turning to `COCc1nnc(NC(=O)CCCOc2ccccc2)s1`, the inhibition is 0% (inactive).

Take `CCCCc1nc(NCCN2CCOCC2)c(C#N)c2c1COC(C)(C)C2`: the inhibition was 0% (inactive).

With `Cc1ccc(-n2nc(-c3cccs3)cc2C(=O)NCC2CCCO2)c(C)c1` (stereo not given), the inhibition was 0% (inactive).

In the case of `Cc1c[nH]c2cccc(OCC(O)CNC(C)(C)C)c12` (stereo not given), the inhibition was 0% (inactive).

Turning to `O=C(O)C1CC(=O)N(c2ccc(Br)cc2)C1` (stereo not given), the inhibition was 0% (inactive).

On to `O=C(NCc1ccccc1)c1cc(-c2ccco2)on1`, for which the inhibition is 0% (inactive).

As to `COc1ccc(-c2cn3cc(C)ccc3n2)cc1OC`, the inhibition was 8% (inactive).

With `COc1ccc(/C=N/n2c(SC)nnc2-c2ccccc2)cc1C`, the inhibition was 0% (inactive).

On to `Cc1ccccc1NC(=O)c1ccccc1`, for which the inhibition is 10% (inactive).

With `O=C(NCCN1CCOCC1)C1CCC(=O)N1Cc1ccccc1Cl` (stereo not given), the inhibition was 0% (inactive).

Consider `COc1ccc(-n2c(SCC(=O)Nc3ccc(C(=O)O)cc3)nnc2-c2cccs2)cc1`, for which the inhibition is 0% (inactive).

On to `CC(C)c1ccc(CNc2ccc(N3CCOCC3)cc2)cc1`, for which the inhibition is 2% (inactive).

Turning to `O=C(C1CCC1)N1CCc2cc(S(=O)(=O)N3CCc4ccccc4C3)ccc21`, the inhibition is 7% (inactive).

With `CCC(=O)N(Cc1ccco1)c1nc(-c2cc(OC)ccc2OC)cs1`, the inhibition is 0% (inactive).

`Nc1nc(N)nc(-c2ccccc2)n1`: the inhibition was 0% (inactive).

In the case of `Cc1ccc(-c2cc(C(=O)Nc3cc(C)on3)c3ccccc3n2)c(C)c1`, the inhibition was 0% (inactive).

With `CCc1nccn1S(=O)(=O)c1ccc2ccc(C)cc2c1`, the inhibition was 3% (inactive).

For `CCOc1ccccc1C(=O)N1CCN(c2cccc(Cl)c2)CC1`, the inhibition is 0% (inactive).

`COc1ccc(OCCN2C(=O)NC(C)(c3ccc(C)cc3)C2=O)cc1` (stereo not given): the inhibition was 1% (inactive).

With `O=C(CSc1nnc(Cc2ccccc2)n1-c1cccc(Cl)c1)N1CCOCC1`, the inhibition is 0% (inactive).

Turning to `CN1CCCc2cc(C#N)c(=O)[nH]c21`, the inhibition was 5% (inactive).

In the case of `COc1ccc(C/C(O)=C(\C#N)c2nc3ccccc3s2)cc1`, the inhibition was 4% (inactive).

`CCCCC(c1nnnn1CS(=O)(=O)c1ccc(C)cc1)N1CCN(c2ccccc2)CC1` (stereo not given): the inhibition was 0% (inactive).

`Cc1cc(C)nc(N2CCC(C(=O)NC3CCCCCC3)CC2)n1`: the inhibition was 1% (inactive).

Regarding `CCc1cc(C(=O)OC)c(NC(=O)CCC(=O)O)s1`, the inhibition is 2% (inactive).

`CCOC(=O)CSc1nc2cc(C(=O)NCc3ccco3)ccc2c(=O)n1-c1ccc(F)cc1`: the inhibition is 3% (inactive).

As for `Cc1ccc(/C(O)=C2/C(=O)C(=O)N(Cc3ccco3)C2c2cccs2)cc1` (stereo not given), the inhibition was 0% (inactive).

`CCN(CC)C(=O)C1=C(C)Nc2nnnn2C1c1cccnc1` (stereo not given): the inhibition was 0% (inactive).

Consider `O=C(Nc1ccc2[nH]c3c(c2c1)CCCC3)c1ccco1`, for which the inhibition was 0% (inactive).

In the case of `O=C(c1ccco1)N1CCN(S(=O)(=O)c2ccc(C3CCCCC3)cc2)CC1`, the inhibition is 3% (inactive).

With `Clc1ccccc1-c1nnc2sc(-c3ccccn3)nn12`, the inhibition is 0% (inactive).

For the compound `CCOC(=O)C1=C(C)NC(C)=C(C(=O)OCC)C1c1cc(N)ccc1OC(F)F`, the inhibition is 0% (inactive).

On to `COc1ccccc1OCc1ccc(C(=O)N2CCN(C(=O)c3ccco3)CC2)cc1`, for which the inhibition was 1% (inactive).

`CCSc1nnc(NC(=O)c2csc(C)c2)s1`: the inhibition is 1% (inactive).

Consider `Cc1ccc(OCCN2CCN(C(=O)CCC(=O)Nc3nnc(C)s3)CC2)cc1`, for which the inhibition is 1% (inactive).

Consider `CCn1ncc(C2=NOC(C(=O)N3CCC(C(N)=O)CC3)C2)c1C` (stereo not given), for which the inhibition is 0% (inactive).

For `COc1ccc(C2C(C#N)=C(N)Oc3cc4c(cc32)OCO4)cc1` (stereo not given), the inhibition is 0% (inactive).

For `CCn1c(SCC(=O)c2ccc(F)cc2)nnc1-c1ccoc1C`, the inhibition was 4% (inactive).

Regarding `CCOC(=O)C1C(=O)NC(SCC(=O)Nc2nccs2)=C(C#N)C1c1ccccc1OCC` (stereo not given), the inhibition is 0% (inactive).

As for `CCC(C)n1[nH]c(=O)c2c(C)cc(C)nc21` (stereo not given), the inhibition was 0% (inactive).
